This note sets out measurements from PubChem BioAssay.

Active and inactive are the calls of the source. Unless noted, no rule for the calls is given here.

Test [1] concerns Wnt5a (protein binding on small-molecule microarray). Description: Wnt5a binders on small-molecule microarray, primary screen, biophysical, 635/667 nm fluorescence (AID 1142).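 Also: fluorescence read at 667 nm with signal to noise per printed feature.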 To be noted: 635 nm fluorescence, higher = more signal.
Test [2] in a line: cell viability in Huh7 cells, primary screen, cytotoxicity control for HCV replication inhibitor project, CellTiter-Glo luminescence, basal, 48 h (AID 1143).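 Also: Huh7 hepatoma cells carrying a hepatitis C replication reporter with no stimulus; test concentration not given here.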 To be noted: Huh7 HCV replicon, higher = more signal, called active from +8 up or from −8 down.
Test [3] is described as follows: P. aeruginosa biofilm formation inhibitors, primary screen, PAO1 strain, BacTiter-Glo luminescence, LB-PBS (AID 1144). To be noted: 12 h, higher = more signal.
The nature of test [4]: CREB reporter modulators without forskolin, primary screen, cell-based, PC12, CRE-LacZ reporter, unstimulated (AID 1145). To be noted: no forskolin, luminescence, 4.5 h, higher = more signal, called active from +8 up or from −8 down.
Test [5] is described as follows: CREB reporter modulators under forskolin, primary screen, cell-based, PC12, CRE-LacZ reporter, forskolin-stimulated (AID 1146).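 Also: PC12 cells with 6xCRE LacZ reporter stimulated by forskolin 10 µM; beta-galactosidase reporter signal reflecting CREB driven transcription.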 The note with it: luminescence, 4.5 h, higher = more signal, called active from +8 up or from −8 down.
Test [6] deals with Streptavidin (Streptomyces avidinii) (UniProt P22629). Kind of test: streptavidin binders on small-molecule microarray, primary screen, artefact control for SMM compound annotation, biophysical, 635/667 nm fluorescence (AID 1147).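 Also: signal reflects streptavidin binding to arrayed compounds as a control protein.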 The note with it: streptavidin binding, higher = more signal.
The nature of test [7]: small-molecule binders of probe aInhba, primary screen, biochemical, small-molecule microarray, 635/667 nm fluorescence (AID 1148).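 Also: score merges 667nm spot fluorescence with signal-to-noise for antibody binding to printed compounds.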 The note with it: higher = more signal.
Test [8] concerns the target Torsin-1A (Homo sapiens) (UniProt O14656). Description: torsin A binders from cell lysate, primary screen, small-molecule microarray, wild-type, 635/667 nm (AID 1149). The note with it: COS7 hTOR1A-WT lysate, 635 nm fluorescence, higher = more signal.
The target is the same in test [9]. Kind of test: small-molecule binders of mutant TOR1A in lysate, primary screen, cell lysate, small-molecule microarray, COS7 lysate, 635/667 nm fluorescence (AID 1150).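 Also: score pools 667 nm emission and signal to noise measuring lysate protein binding.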 To be noted: COS7 hTOR1A mutant lysate, 635 nm fluorescence, higher = more signal.
Test [10] deals with Sonic hedgehog protein (Shh). Kind of test: small-molecule binders of Shh protein, primary screen, biochemical, small-molecule microarray, 635/667 nm fluorescence (AID 1151).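 Also: Shh protein binding to compounds spotted on small-molecule microarray slides; score combines spot fluorescence intensity with signal-to-noise across triplicate slides.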 The note with it: small-molecule microarray binding, 635 nm fluorescence; higher = more signal.
Test [11] in a line: E. coli DRC41 culture turbidity changes, primary screen, E. coli filamentation inducer project, strain DRC41, OD650, 48 h (AID 1152).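 Also: E. coli MC1000 strain DRC41 lacking acrAB efflux pump and sulA.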 The note with it: E. coli DRC41 (acrAB sulA), higher = more signal, called active from +8 up or from −8 down.
The nature of test [12]: small-molecule binders of probe aLefty1, primary screen, biochemical, small-molecule microarray, 635/667 nm fluorescence (AID 1153).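 Also: score merges spot fluorescence with signal-to-noise ratio from the scanned slide images.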 To be noted: higher = more signal.
Test [13] can be described thus: PSAC antagonists in infected red cells, primary screen, cell-based, P. falciparum Indochina, OD700, 1 h (AID 1154). The note with it: P. falciparum Indochina infected RBC osmotic lysis, higher = more signal, called active from +8 up or from −8 down.
The nature of test [14]: PSAC antagonists in infected red cells, primary screen, cell-based, P. falciparum Indochina, OD700, 2 h (AID 1155).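 Also: lysis reports solute entry through the parasite surface anion channel PSAC; channel blockers reduce lysis of infected cells.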 To be noted: P. falciparum Indochina infected erythrocytes, osmotic lysis OD700; higher = more signal, called active from +8 up or from −8 down.
Test [15] is described as follows: osmotic lysis modulators in infected erythrocytes, primary screen, PSAC antagonist project, cell-based, P. falciparum Indochina, OD700, 3 h (AID 1156). The note with it: higher = more signal, called active from +8 up or from −8 down.
Test [16] is described as follows: PSAC antagonists in infected red cells, primary screen, cell-based, P. falciparum Indochina, OD700, 18 h (AID 1157). The note with it: P. falciparum Indochina infected erythrocytes, osmotic lysis OD700, 18 h; higher = more signal, called active from +8 up or from −8 down.
Test [17] is described as follows: modulators of S6 phosphorylation in cells, primary screen, cell-based, A549, cytoblot, luminescence, serum-stimulated (AID 1158).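 Also: serum-stimulated A549 lung adenocarcinoma cells; signal is phosphorylated S6 detected by cytoblot immunostaining with HRP secondary.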 The note with it: A549 phospho-S6 cytoblot, 5 h, higher = more signal.
Test [18] has as its target NADPH oxidase 2 (Homo sapiens) (UniProt P04839). Kind of test: NOX2-dependent H2O2 signal modulators, primary screen, NOX inhibitor project, cell-based, HEK293-NOX2, PMA-stimulated, Amplex Red fluorescence (AID 1159). Also: test concentration not given here. The note with it: 45 min, higher = more signal, called active from +8 up or from −8 down.
The target in test [19] is NADPH oxidase 4 (Homo sapiens) (UniProt Q9NPH5). Description: NOX4-dependent H2O2 signal modulators, primary screen, NOX inhibitor project, cell-based, HEK293-NOX4, tetracycline-induced, Amplex Red fluorescence (AID 1160). To be noted: 45 min, higher = more signal, called active from +8 up or from −8 down.
The target in test [20] is NADPH oxidase 5 (Homo sapiens) (UniProt Q96PH1). Description: NOX5-dependent H2O2 signal modulators, primary screen, NOX inhibitor project, cell-based, HEK293-NOX5, Amplex Red fluorescence (AID 1161). To be noted: HEK293-NOX5, ionomycin, 45 min, higher = more signal.
Chain of NADPH oxidase 5 (Homo sapiens) (Q96PH1 whole entry, looked up): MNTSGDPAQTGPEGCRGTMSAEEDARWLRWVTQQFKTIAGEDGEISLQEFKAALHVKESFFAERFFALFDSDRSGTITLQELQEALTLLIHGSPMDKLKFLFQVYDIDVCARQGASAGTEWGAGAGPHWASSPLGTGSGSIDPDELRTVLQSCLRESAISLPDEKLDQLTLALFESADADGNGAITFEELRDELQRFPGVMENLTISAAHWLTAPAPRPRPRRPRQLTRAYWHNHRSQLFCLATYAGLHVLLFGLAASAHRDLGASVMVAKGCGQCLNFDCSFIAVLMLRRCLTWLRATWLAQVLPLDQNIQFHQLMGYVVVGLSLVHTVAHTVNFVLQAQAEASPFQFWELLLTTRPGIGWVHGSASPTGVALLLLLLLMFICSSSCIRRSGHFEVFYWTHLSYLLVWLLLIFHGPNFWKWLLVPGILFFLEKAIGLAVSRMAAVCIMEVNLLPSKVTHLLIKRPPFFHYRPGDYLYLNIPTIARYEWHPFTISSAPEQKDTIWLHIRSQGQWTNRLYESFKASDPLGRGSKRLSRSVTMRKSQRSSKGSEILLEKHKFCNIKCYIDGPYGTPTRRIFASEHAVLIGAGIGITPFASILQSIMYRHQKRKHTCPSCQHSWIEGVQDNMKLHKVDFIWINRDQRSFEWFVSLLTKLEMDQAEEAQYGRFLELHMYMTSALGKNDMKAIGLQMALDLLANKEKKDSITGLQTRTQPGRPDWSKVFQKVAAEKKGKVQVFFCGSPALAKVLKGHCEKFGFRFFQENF

Chain of NADPH oxidase 2 (Homo sapiens) (P04839 whole entry, looked up): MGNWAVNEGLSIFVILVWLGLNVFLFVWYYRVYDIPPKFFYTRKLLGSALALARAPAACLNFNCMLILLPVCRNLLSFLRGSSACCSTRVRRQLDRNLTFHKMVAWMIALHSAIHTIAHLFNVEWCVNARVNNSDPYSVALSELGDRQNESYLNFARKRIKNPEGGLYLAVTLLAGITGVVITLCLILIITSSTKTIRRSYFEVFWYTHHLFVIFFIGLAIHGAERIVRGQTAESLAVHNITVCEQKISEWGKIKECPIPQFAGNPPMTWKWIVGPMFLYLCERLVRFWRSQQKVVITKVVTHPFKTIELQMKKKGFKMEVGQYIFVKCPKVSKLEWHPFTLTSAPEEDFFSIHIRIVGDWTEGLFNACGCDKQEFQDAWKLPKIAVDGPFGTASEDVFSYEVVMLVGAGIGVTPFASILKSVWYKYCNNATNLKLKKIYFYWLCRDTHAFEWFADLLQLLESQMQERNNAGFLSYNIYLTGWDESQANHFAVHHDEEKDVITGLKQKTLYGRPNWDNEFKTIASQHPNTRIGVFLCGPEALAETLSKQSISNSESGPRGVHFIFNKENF
Chain of NADPH oxidase 4 (Homo sapiens) (Q9NPH5 whole entry, looked up): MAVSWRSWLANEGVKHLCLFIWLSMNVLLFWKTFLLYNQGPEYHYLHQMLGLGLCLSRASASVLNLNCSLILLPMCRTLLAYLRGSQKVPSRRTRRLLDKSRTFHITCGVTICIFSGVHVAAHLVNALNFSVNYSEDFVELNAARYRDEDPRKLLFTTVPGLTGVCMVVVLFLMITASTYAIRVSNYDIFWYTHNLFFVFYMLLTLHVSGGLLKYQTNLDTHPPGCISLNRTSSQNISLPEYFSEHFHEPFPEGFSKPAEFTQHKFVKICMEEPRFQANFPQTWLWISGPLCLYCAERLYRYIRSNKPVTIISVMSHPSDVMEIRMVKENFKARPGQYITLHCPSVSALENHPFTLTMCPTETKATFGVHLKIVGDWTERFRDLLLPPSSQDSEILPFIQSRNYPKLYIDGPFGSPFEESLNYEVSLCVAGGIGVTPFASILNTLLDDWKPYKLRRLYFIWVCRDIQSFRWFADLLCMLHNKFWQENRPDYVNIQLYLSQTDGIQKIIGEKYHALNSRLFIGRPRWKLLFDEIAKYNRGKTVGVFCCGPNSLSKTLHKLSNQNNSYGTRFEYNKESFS
Chain of Torsin-1A (Homo sapiens) (O14656 whole entry, looked up): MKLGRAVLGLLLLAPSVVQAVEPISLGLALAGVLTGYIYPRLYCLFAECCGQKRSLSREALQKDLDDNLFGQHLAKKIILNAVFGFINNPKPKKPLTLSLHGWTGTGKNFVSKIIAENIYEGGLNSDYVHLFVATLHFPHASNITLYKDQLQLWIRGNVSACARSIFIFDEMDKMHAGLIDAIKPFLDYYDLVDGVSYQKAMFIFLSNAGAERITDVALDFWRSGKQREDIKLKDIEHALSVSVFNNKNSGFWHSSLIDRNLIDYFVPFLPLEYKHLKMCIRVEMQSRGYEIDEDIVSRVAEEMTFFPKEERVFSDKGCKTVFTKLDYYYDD
Chain of Streptavidin (Streptomyces avidinii) (P22629 whole entry, looked up): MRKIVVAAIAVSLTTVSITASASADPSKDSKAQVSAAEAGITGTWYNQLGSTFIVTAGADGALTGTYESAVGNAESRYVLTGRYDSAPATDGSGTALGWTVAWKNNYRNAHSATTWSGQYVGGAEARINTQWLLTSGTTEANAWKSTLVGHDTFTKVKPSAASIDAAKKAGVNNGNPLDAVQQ

For the compound `CC(CCN1CCc2nc(-c3ccccc3)c(-c3ccccc3)cc2C1)=NOC(C)CN1CCCc2nc(C)c(C)cc21` (stereo not given), the composite z-score in test [1] stood at 0.281; in test [6], 0.808; in [7], 0.0785; with Torsin-1A (Homo sapiens) [8], 0.373; with Torsin-1A (Homo sapiens) [9], 0.432; in test [10], 0.667. This compound registered a composite z-score in [12] of 0.0956. Further, the z-score in [2] was -1.33 (inactive); in test [3], 0.25 (inactive); in test [4] it was 0.894 (inactive); in test [5], -0.0977 (inactive); in test [11] it was -0.115 (inactive); in test [13], 3.04 (inactive). For the same compound, the z-score is 0.494 (inactive) in [14]; 0.959 (inactive) in test [15]; 0.268 (inactive) in test [16]; -0.56 in [17]; -5.56 (inactive) in [18]; -0.946 (inactive) in test [19]. Besides, the z-score in test [20] was -3.15.
Consider `CCN1C(=O)[C@H]2[C@H]3[C@H](O)[C@H](O)CC(=NNC(=O)OCc4ccccc4)[C@H]3CC[C@H]2C1=O`, for which the composite z-score was 0.038 in [1]; 0.214 in test [6]; -0.0719 in test [7]; -0.211 in the test with Torsin-1A (Homo sapiens) [8]; 0.223 in the test with Torsin-1A (Homo sapiens) [9]; -0.486 in test [10]. For the same compound, the composite z-score in test [12] was 0.0931. In addition, the z-score in test [2] was -0.0436 (inactive); in [3], 0.877 (inactive); in test [4], -0.119 (inactive); in test [5], -0.497 (inactive); in test [11] it was -1.89 (inactive); in test [13], 1.26 (inactive). Also, the z-score in test [14] was 0.322 (inactive); in [15], 0.364 (inactive); in test [16], 0.0338 (inactive); in [17] it was -0.18; in test [18], 0.92 (inactive); in test [19], 0.424 (inactive). The compound further gave a z-score in test [20] of 0.0659.
For `CC1(C)O[C@H]2OC([C@H](O)CON3C(=O)c4ccccc4C3=O)[C@H](O)[C@H]2O1` (stereo not given in full), the composite z-score in [1] is -0.0105; in [6] it was -0.467; in test [7], 0.0319; with Torsin-1A (Homo sapiens) [8] it was 0.0012; with Torsin-1A (Homo sapiens) [9], 0.129; in [10], 0.0991. The compound further had a composite z-score in test [12] of -0.352. The z-score was 0.929 (inactive) in test [2]; 0.425 (inactive) in test [3]; 0.831 (inactive) in test [4]; 0.266 (inactive) in [5]; 0.336 (inactive) in test [11]; -0.36 (inactive) in test [13]. Besides, the z-score in test [14] is -0.215 (inactive); in test [15], -0.356 (inactive); in [16] it was -0.266 (inactive); in test [17], -0.339; in test [18], 0.821 (inactive); in test [19] it was 0.146 (inactive). The compound further returned a z-score in test [20] of 0.145.
As for `O=C1[C@H]2[C@H]3[C@H](O)[C@H](O)CC(=NOCc4ccccc4)[C@H]3CC[C@H]2C(=O)N1C1CCCCC1`, the composite z-score in test [1] is -0.0056; in test [6] it was 0.457; in test [7], -0.0917; with Torsin-1A (Homo sapiens) [8], 0.161; with Torsin-1A (Homo sapiens) [9], 1.03; in test [10] it was 0.449. Also, in test [12], the composite z-score is -0.0222. For the same compound, the z-score in [2] is -1.79 (inactive); in [3] it was 0.415 (inactive); in [4], 0.52 (inactive); in [5] it was -0.262 (inactive); in test [11], -0.135 (inactive); in [13], 21.3 (active). Besides, the z-score in test [14] was 2.36 (inactive); in [15], 0.43 (inactive); in [16], 0.842 (inactive); in test [17] it was -0.441; in test [18] it was -0.622 (inactive); in [19], -1.09 (inactive). For the same compound, in test [20], the z-score was -4.07.
